HPGD inh – blocks human HPGD enzyme activity | purified HPGD, NADH fluorescence kinetic, PGE2 substrate | Potency, µM, without a hit: top-dose activity change, negative = inhibition, most hits filed as inhibitors | 150,000 tested, 4.3% active; further: on the % scale 0 is the no-effect control and ±100 the full control effect
Target sequence (P15428 whole entry, looked up): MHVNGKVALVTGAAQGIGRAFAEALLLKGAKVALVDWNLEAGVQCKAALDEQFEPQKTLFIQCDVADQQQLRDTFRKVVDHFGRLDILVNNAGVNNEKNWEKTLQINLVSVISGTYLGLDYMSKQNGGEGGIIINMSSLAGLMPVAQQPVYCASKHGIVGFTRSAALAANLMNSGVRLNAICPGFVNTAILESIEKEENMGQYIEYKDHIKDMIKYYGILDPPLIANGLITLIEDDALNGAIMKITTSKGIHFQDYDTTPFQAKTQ
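NADH formation kinetics: reaction with 30 uM PGE2 and 1 mM NAD+ (final), 20 nM enzyme, Tris-HCl pH 8 with Tween 20, after 15 min compound preincubation at room temperature. Fluorescence change, last versus first of five reads.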
LMNA splice mod – LMNA splicing modulation | 200,000 tested, 0.01% active | Potency, µM (doses to about 46.1 µM), inactives show top-dose ratio change, negative = inhibition, most hits filed as inhibitors | HeLa LMNA splicing GFP/RFP minigene ratio, 48 h; active means well fitted inhibition curve with a large enough effect in the signal ratio, with a control signal flat, not every such curve was filed as active; inconclusive means small, poorly fitted or top-dose-only effect, or effect the other way, or a change in a side signal; the % refers to the signal ratio; further: on the % scale 0 is the no-effect control and ±100 the full control effect
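Read-out is the ratio of GFP to DsRed2 object intensity, acquired by 488 nm laser-scanning cytometry on HeLa lamin A-EGFP minigene reporter cells. Compound incubation 48 hrs at 37 °C in Opti-MEM with 2% FBS; DMSO 0.5% final.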
HttQ103 aggreg – inhibitors of mutant huntingtin aggregate formation in PC12 cells; PC12 HttQ103-GFP aggregates, Acumen cytometry, 40 h; 220,000 tested, 1.1% active; AID 1688; Potency, µM (titrated, usually from 46.1 µM), inactives show top-dose activity change, negative = inhibition, most hits filed as inhibitors; active means well fitted curve in the direction sought with a large enough effect; inconclusive means small, poorly fitted or top-dose-only effect, or another doubt; inactive means no such curve, though single readings can be large; an effect the other way counts as inactive or inconclusive; further: on the % scale 0 is the no-effect control and ±100 the full control effect; nearly all actives have a fitted effect of over 60% in size
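Ecdysone-promoter PC12 model expressing HTT exon 1 Q103 fused to GFP, induced by tebufenozide at 100 nM final. Compounds titrated; aggregates sized 1–25 µm scored on a 488 nm laser cytometer.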
ALDH1A1 block – ALDH1A1 (human) enzyme inhibition; Purified ALDH1A1, NADH fluorescence, propionaldehyde substrate; 220,000 tested, 7.3% active; Potency, µM (titrated, usually from 75.3 µM), for inactives: top-dose activity, negative = inhibition, hits mostly inhibitors; P00352;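 further: plate controls were no enzyme wells and a reference inhibitor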
Target sequence (P00352 whole entry, looked up): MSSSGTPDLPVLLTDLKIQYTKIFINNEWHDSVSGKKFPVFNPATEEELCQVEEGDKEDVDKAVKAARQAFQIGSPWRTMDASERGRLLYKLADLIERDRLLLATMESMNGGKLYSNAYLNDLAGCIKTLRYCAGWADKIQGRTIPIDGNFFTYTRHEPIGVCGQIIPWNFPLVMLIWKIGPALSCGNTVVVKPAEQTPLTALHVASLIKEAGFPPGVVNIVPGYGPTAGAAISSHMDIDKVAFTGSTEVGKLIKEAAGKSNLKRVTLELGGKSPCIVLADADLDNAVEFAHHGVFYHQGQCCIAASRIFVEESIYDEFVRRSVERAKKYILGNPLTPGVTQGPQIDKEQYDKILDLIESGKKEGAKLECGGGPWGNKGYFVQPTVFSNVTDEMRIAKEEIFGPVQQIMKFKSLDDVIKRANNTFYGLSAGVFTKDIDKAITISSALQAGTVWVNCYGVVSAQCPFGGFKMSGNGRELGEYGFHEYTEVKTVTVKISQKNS
HTT ATP protect – cytoprotection in Huntington HTT-Q103 PC12 cell model; AID 1471; PC12 HTT-Q103 induced, cytoprotection, ATP luminescence, 40 h; 230,000 tested, 0.14% active; Potency, µM (top dose mostly 56.4 µM), without a hit: cytoprotection (ATP increase), hits mostly activators; active means well fitted curve in the direction sought with a large enough effect; inconclusive means small, poorly fitted or top-dose-only effect, or another doubt; inactive means no such curve, though single readings can be large; an effect the other way counts as inactive or inconclusive; further: % of control where 0% means no effect; nearly all actives have a fitted effect of over 45% in size
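Compounds added alongside 100 nM tebufenozide, which induces toxic Q103 huntingtin exon 1-GFP in stable PC12 cells; surviving cells quantified by luminescent ATP measurement. Medium: phenol red-free DMEM, 5% equine and 5% calf serum.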
* marks the source's active call; other numbers are inactive results; ? = inconclusive; / = not tested or not shown; [ ] = remark or other dose. Only some compounds are listed: those with a hit (about 8.8% of all), similar ones and a draw of the others. Unless noted, the call rests on the fitted dose curve; in most records, active means well fitted inhibition curve with a large enough effect (not every such curve was filed as active); inconclusive means small, poorly fitted or top-dose-only effect, or another doubt; inactive means no such curve, though single readings can be large or run the other way. Potency means the concentration at half of the fitted maximal effect.

SMILES | HPGD inh | LMNA splice mod | HttQ103 aggreg | ALDH1A1 block | HTT ATP protect
C=C1C(CCl)(CCl)C2(Cl)C(Cl)C(Cl)C1(Cl)C2(Cl)Cl (configuration not stated) | -19% | / | -16% | 14µM* | -34%
CC1CC(C)CN(C(=O)CCCn2c(=S)[nH]c3ccccc3c2=O)C1 (configuration not stated) | 25µM* | -1% | 2% | ? | -3%
N#CCCN(/N=C/c1cccnc1)C1=NS(=O)(=O)c2ccccc21 | / | ? | 11% | 2µM* | -20%
O=C(NC(=S)Nc1ccc(N2CCCCC2)cc1)c1ccco1 | 18µM* | 2% | -1% | ? | ?
CC(=O)c1cccc(NC(=O)c2ccc(S(=O)(=O)N3CCCCC3)cc2)c1 | -7% | -20% | ? | 22µM* | -18%[0.074 µM]
C=CCN(CC=C)C(=S)Nc1ccc(OC)c(OC)c1 | / | / | 11% | 2% | /
O=C(CSc1nnc(Cc2ccccc2)n1Cc1ccco1)NC1CCCC1 | -13% | 18% | 2% | 22µM* | -1%
Cc1cc(Cl)ccc1N(CC(=O)NCCSCc1ccco1)S(C)(=O)=O | / | ? | -13%[9.22 µM] | 13µM* | -5%[10 µM]
O=c1cc(-c2ccccc2Cl)oc2c([N+](=O)[O-])ccc(O)c12 | -18% | / | / | 0% | -32%
c1cc2c(cc1-c1csc(NNC3=NCCCCC3)n1)OCCO2 | / | 8%[46 µM] | -25% | 20µM* | ?
COc1ccc(Cn2ccc3nc(C)c(C(=O)NCc4ccc(SC)cc4)cc3c2=O)cc1 | / | 12%[46 µM] | / | / | /
O=c1c2cc(NC(=S)N3CCCCCC3)ccc2nc2n1CCCCC2 | / | -21%[46 µM] | -12% | ? | -15%
CCC(CC)NC(=O)CO/N=C/c1ccccc1OC(F)F | 20µM* | ? | 3% | 2% | 11%[10 µM]
CCOc1ccc(CCNC(=O)c2sc3nc4n(c(=O)c3c2C)CCCC4)cc1 | / | 6%[46 µM] | / | / | /
Clc1ccc(COn2c(-c3ccccc3)nc3ccccc32)cc1 | 6% | -2% | -17% | 3% | 0%
COc1cccc(Cn2c(=O)cnc3cnc(OC)nc32)c1 | / | -4% | / | -7% | -7%
COC(=O)c1ccc(C(=O)OC)c(NC(=O)COc2ccccc2OC)c1 | -22% | -8% | 0% | 13µM* | -5%[0.074 µM]
COC(=O)Cc1ccc(NC(=S)NNC(=O)C2CC2)cc1 | / | / | -11%[9.22 µM] | / | -5%[10 µM]
Nc1nc(SC2c3cccc4cccc(c34)C2NS(=O)(=O)c2ccccc2)n[nH]1 (configuration not stated) | -6% | -10% | -1% | 14µM* | 3%[10 µM]
O=c1[nH]c(Cl)nc2c1ncn2C1OC(CO)C(O)C1O (configuration not stated) | ? | 7% | / | -9% | /
CC(C)(CNS(C)(=O)=O)SCc1ccc(Cl)cc1 | / | ? | -15% | -5% | -4%[10 µM]
COc1ccc(Cc2ccc3[nH]c(=O)cc(C)c3c2)cc1S(=O)(=O)O | -7% | / | / | 1%[13.5 µM] | 2%[10 µM]
Cc1cc(C(=O)COC(=O)CC2Sc3ccccc3NC2=O)c(C)n1-c1ccc(Br)cc1 (configuration not stated) | -13% | 15% | 1% | 12µM* | 3%[10 µM]
N[C@@H](Cc1c[nH]c2ccccc12)C(=O)NCC(=O)O | / | / | / | / | -8%
COc1ccc(-c2nnnn2-c2ccc(F)cc2F)cc1 | / | 27%[46 µM] | -20% | 7% | -6%[10 µM]
SMILES | HPGD inh | LMNA splice mod | HttQ103 aggreg | ALDH1A1 block | HTT ATP protect
Cc1ccc(-n2nnnc2C(Cl)(Cl)c2nnnn2-c2ccc(C)cc2)cc1 | 3.5µM* | -6% | ? | 1.3µM* | -42%
Cc1cccc(N(C)S(=O)(=O)c2ccc3c(c2)NC(=O)CC(=O)N3)c1 | / | 17%[46 µM] | 6% | -4% | -9%
COc1ccc(C(=O)Oc2ccc(C(=S)N3CCOCC3)cc2)cc1 | / | ? | -8%[9.22 µM] | 7.1µM* | -4%[10 µM]
S=C(NCCc1ccccc1)Nc1c(Cl)cccc1Cl | / | / | -7%[9.22 µM] | / | 8%[10 µM]
Cc1ccc(-n2cc[nH]c2=S)cc1C | 22µM* | -7% | 4% | ? | 5%[10 µM]
COC(=O)c1sccc1NC(=S)N1CCN(c2ccc(F)cc2)CC1 | -3% | ? | -10% | -7% | /
CNC(=O)c1ccc(Oc2ccc(C(=O)NC)cc2)cc1 | 2.5µM* | 5% | ? | -12% | 0%
CCNc1ccc(S(=O)(=O)N(C)C)cc1NCC(=O)Nc1ccc(F)c(Cl)c1 | -9% | ? | -22% | 25µM* | -12%[10 µM]
O=C(Oc1coc(CSc2ncccn2)cc1=O)c1ccco1 | / | -16%[9.22 µM] | 3% | -2% | -11%
COc1ccc(Oc2ncc3nc(-c4cccc(C#N)c4)c(=O)n(C)c3n2)cc1 | / | 4% | / | 1% | ?
O=C1C2CC=CCC2C(=O)N1c1ccc(N2CCN(c3ccccn3)CC2)c([N+](=O)[O-])c1 (configuration not stated) | / | / | -21% | 18µM* | -27%
COc1cccc(/C=C2\C(=O)N(c3cccc(C)c3)C(=O)c3ccccc32)c1 | 4µM* | -1% | 3% | ? | 3%[10 µM]
CCc1c(O)cc2n(c1=O)-c1ccc(Cl)cc1C2(C)C | -8% | ? | -17% | 28µM* | 3%[10 µM]
O=C(COC(=O)c1cccc([N+](=O)[O-])c1)c1ccc(OCc2ccccc2)cc1 | -9% | -6% | -6% | 14µM* | 6%[10 µM]
CC(=O)Nc1cccc(NC(=O)CSc2nnnn2Cc2ccccc2)c1 | -8% | ? | 8% | 13µM* | 20%
COCCn1c(=O)c(-c2cccs2)nc2cnc(Oc3cccc(Cl)c3)nc21 | ? | / | / | ? | -44%
CN(C)C=NC(=O)c1cc(C(=O)c2ccc(Cl)cc2)c[nH]1 | / | / | ? | -3% | -27%[10 µM]
COc1ccc(NC(=O)/C(=C\c2ccc3c(c2)OCO3)NC(C)=O)cc1 | -17% | -13% | 11% | -4% | ?
CCOC(=O)C(=O)C1(C(=O)OCC)Oc2cc(OC)cc(OC)c2C(=O)C1c1ccccc1 (configuration not stated) | -10% | -8% | / | 10µM* | /
CCOc1cccc(OCCCCN2CCOCC2)c1 | 2% | 13% | ? | ? | 6%
O=C(COc1cccc(NC(=O)c2cccc([N+](=O)[O-])c2)c1)c1ccc(Br)cc1 | ? | 1% | ? | 9% | -24%
Cn1c(=O)n(C)c2cc(NC(=O)CCl)ccc21 | -13% | ? | ? | 0.71µM* | -88%
O=C(Nc1cccc(F)c1)N1CCCC2(CCN(C(=O)c3cnccn3)CC2)C1 | -9% | / | / | ? | -6%

Screening results: PubChem, National Center for Advancing Translational Sciences (NCATS)
